Measurements reported in PMC7819943, “Rice protein-binding microarrays: a tool to detect cis-acting elements near promoter regions in rice”.
In all, about 68,000 sequences were measured (“fluorescence intensity (a.u.)”: median about 9,100, highest 2% from about 16,000 on). For the sample, the highest values were picked, then their nearest neighbours and some sequences at random.

Each sequence was assayed against OsWRKY34 (Oryza sativa, UniProt Q0JBA9 1-250) (assay: protein-binding microarray (RPBM); PBS, 2% BSA, 51.3 ng/ul salmon testes DNA, 50 uM zinc acetate, 200 nM TF, 25 C, 1 h; high values mean tight binding). Conditions: protein: recombinant; tags: N-terminal polyhistidine and DsRed monomer fusion (pET32a); label: CyDye5-dUTP incorporated in the synthesized complementary strand; 3' TTTTT single-stranded linker to array surface; dsDNA, one strand shown.
In short: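 Binding signal here means per-feature fluorescence intensity in arbitrary units. The values were read on an Axon 4000B scanner after a custom Agilent array, double-stranded by primer extension with Cy5-dUTP, was incubated with 200 nM protein at 25 °C for 1 h in PBS with 2% BSA, salmon testes DNA and 50 µM zinc acetate, then washed. The proteins were transcription factors with an N-terminal polyhistidine tag and DsRed, expressed in E. coli BL21-CodonPlus and purified on Ni–NTA.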

OsWRKY34, sequence (Q0JBA9 entry or part of it): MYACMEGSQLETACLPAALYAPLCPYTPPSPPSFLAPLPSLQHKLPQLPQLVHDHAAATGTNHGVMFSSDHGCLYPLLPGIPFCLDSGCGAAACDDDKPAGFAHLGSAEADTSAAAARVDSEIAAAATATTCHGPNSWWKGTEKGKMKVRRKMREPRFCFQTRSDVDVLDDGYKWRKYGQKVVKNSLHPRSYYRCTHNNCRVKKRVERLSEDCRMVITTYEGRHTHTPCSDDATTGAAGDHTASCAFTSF

| Sequence | binding signal |
| --- | --- |
| CCGCTCCGTTTTGTGTCGTTTTGTGTATTTTCTCCACTCACGGAGTCACCTAGTGCAG | 17400 fluorescence intensity (a.u.) |
| ATTGAGCGATTTTCGGTATTTCACGATGGGTTATATTTTACGGAGTCACCTAGTGCAG | 8720 fluorescence intensity (a.u.) |
| TTACTTGTACTGTTTGACTATTCGTCTTATTCCAAAAAAACGGAGTCACCTAGTGCAG | 8820 fluorescence intensity (a.u.) |
| ACCTTCTTACCCACTCCACCCACTGACAACGTTGGCCACCCGGAGTCACCTAGTGCAG | 9360 fluorescence intensity (a.u.) |
| CTCTCTCTCTCTCTCTCTCTCTCTCTCCAACGCGCGCGCGCGGAGTCACCTAGTGCAG | 8700 fluorescence intensity (a.u.) |
| TATATCTCGTGGTTTGTGGGTTCTTTTCACTTGTTCAGTGCGGAGTCACCTAGTGCAG | 14000 fluorescence intensity (a.u.) |
| CGCGGGGAGGGAGGGAGGGAAGGAGAGGAGGAAGAGGATGCGGAGTCACCTAGTGCAG | 9410 fluorescence intensity (a.u.) |
| CTATCTTTTTCTCCATCTTTCTCTGTCCGTCCATTCACCCCGGAGTCACCTAGTGCAG | 8690 fluorescence intensity (a.u.) |
| CTTTGCTTGGTTGCTTGTGTTGTGTGCTGTGCTGTGCAGTCGGAGTCACCTAGTGCAG | 8220 fluorescence intensity (a.u.) |
| GGTGGGTGTTTTAATGTGACATGATATTTGTGGTTGGGTTCGGAGTCACCTAGTGCAG | 21700 fluorescence intensity (a.u.) |
| GTTCTTCTTCTTCTTCTTCTTTTTTTCGTCCAAGGCCACTCGGAGTCACCTAGTGCAG | 8280 fluorescence intensity (a.u.) |
| TGTCAGCCTCGTCCGGCTTCATCCCGTTGCGTCCCATTTTCGGAGTCACCTAGTGCAG | 17600 fluorescence intensity (a.u.) |
| GTGCTACCTCCATCCCAATATACTTGTCGTTTTAAGTTTTCGGAGTCACCTAGTGCAG | 11800 fluorescence intensity (a.u.) |
| GTCTCAAAAACTCATTCTCCACACGTAATGGATACTTTTGCGGAGTCACCTAGTGCAG | 8800 fluorescence intensity (a.u.) |
| CGCCGCCGCCCTCACCCTCGCCGCCGCGCATCCCGCGGTCCGGAGTCACCTAGTGCAG | 8120 fluorescence intensity (a.u.) |
| GCTCTCTCTCTCTCTCTCTCTCGCTGTCTCTCTCCCTCCCCGGAGTCACCTAGTGCAG | 9110 fluorescence intensity (a.u.) |
| CCTCCCTTGTTTTCTGTACCAATACGTGATGCACCGGTCTCGGAGTCACCTAGTGCAG | 8440 fluorescence intensity (a.u.) |
| AATGTATGACGCCGTTGACTTTTTATCAAACGTTTGACCACGGAGTCACCTAGTGCAG | 34800 fluorescence intensity (a.u.) |
| TTTGTGTCACTTTTAAACATGTTCACGTCATTATTTTAGTCGGAGTCACCTAGTGCAG | 9290 fluorescence intensity (a.u.) |
| TCCGCTCGTTCCTCTCCCGACGAGGGTGGGTGGGGTGGGGCGGAGTCACCTAGTGCAG | 22700 fluorescence intensity (a.u.) |
| CCGCTGGCCCTTGTTGACACCTTGACTACGAAATGTATTCCGGAGTCACCTAGTGCAG | 8980 fluorescence intensity (a.u.) |

| Sequence | binding signal |
| --- | --- |
| CCCCATCAACCTCCTCTTCTTCTTCGCCTCGTCTCGTCTTCGGAGTCACCTAGTGCAG | 9670 fluorescence intensity (a.u.) |
| AAGAAGGGGAAGGGAGTTTCTATGGTTCTTGCTGGTGCCGCGGAGTCACCTAGTGCAG | 8750 fluorescence intensity (a.u.) |
| CTCCGTTATCGTTTGACTTTCTTTTCATTAATATTTTAAACGGAGTCACCTAGTGCAG | 15600 fluorescence intensity (a.u.) |
| TTGCTCTCACATTTCGTGCACTACATCTTCTCGGTGGTCCCGGAGTCACCTAGTGCAG | 8380 fluorescence intensity (a.u.) |
| GGAGGTGGTGGCGCTGCCTCGGGGCCCCTCGCCTGGGAGGCGGAGTCACCTAGTGCAG | 9800 fluorescence intensity (a.u.) |
| AATTTTTTTTGGGGTTGCTGCTGTTTTTTTTGTGGAGGTTCGGAGTCACCTAGTGCAG | 9450 fluorescence intensity (a.u.) |
| CCAGTCAATTTCCCCACGTGCCATCTCGCTGCATCCGCCGCGGAGTCACCTAGTGCAG | 10500 fluorescence intensity (a.u.) |
| TGGATTTATTTATTCTTGTTCTTTTTCTCGAAAATTTCCACGGAGTCACCTAGTGCAG | 8640 fluorescence intensity (a.u.) |
| ATGAAATGTTTGTCATTTCTGGTGGGGCTGTTAGTTAATTCGGAGTCACCTAGTGCAG | 9970 fluorescence intensity (a.u.) |
| CCGCCGCTCCACCGTCTCAGCCATCGCCACCGCCCGCAGCCGGAGTCACCTAGTGCAG | 8400 fluorescence intensity (a.u.) |
| TTGTCAGTTTTCTCTAAACCACAGTAATTAGTCAGTTTCACGGAGTCACCTAGTGCAG | 8420 fluorescence intensity (a.u.) |
| TACGAGGAGGGCCCATGCGTCGGTGGGTAGGGTGAAAAGACGGAGTCACCTAGTGCAG | 8690 fluorescence intensity (a.u.) |
| TGGTTTGGTTTGGTTCTTTGTTGTTGCTGCCGCTGCCGCGCGGAGTCACCTAGTGCAG | 31400 fluorescence intensity (a.u.) |
| CCTCACCGATGGATTTTTTAGCCCGATCCTACCCCTCCTACGGAGTCACCTAGTGCAG | 10500 fluorescence intensity (a.u.) |
| TATATTGCTCTTAATTTATTTGTGTTACTTTTTATGTGTTCGGAGTCACCTAGTGCAG | 8330 fluorescence intensity (a.u.) |
| CGCCGCTGCCGTTGACCGTGTTCCGGCACTTCTTCACGACCGGAGTCACCTAGTGCAG | 17400 fluorescence intensity (a.u.) |
| GGCTTCATCACAGCATCCATCGCCGCCGGCCACCACCACCCGGAGTCACCTAGTGCAG | 12700 fluorescence intensity (a.u.) |
| TATATAACACAAAATAAGATCAACGTTGACCCGGGTTGACCGGAGTCACCTAGTGCAG | 10200 fluorescence intensity (a.u.) |
| GGCAAACAATGCTCTCAGCCTCGCTTAGCTTTCACTCCACCGGAGTCACCTAGTGCAG | 8030 fluorescence intensity (a.u.) |
| CAACGAAAATACTAACAACATGCACCTGGCCGCGTTGACCCGGAGTCACCTAGTGCAG | 13900 fluorescence intensity (a.u.) |
| ACTTCTACTCCTACTTCCCTGTGTGGCCCACAGCTAGATACGGAGTCACCTAGTGCAG | 10300 fluorescence intensity (a.u.) |
